The structures appear in SMILES notation. Results filed as inconclusive are left out. The source made the active and inactive calls.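 How the source made its calls, unless noted: active means viability loss from added drug above about 55%, and viability with drug at most 40%, in both replicates (limit read from the data, passing the limit was not always enough); inconclusive means both conditions met in only one replicate; inactive means neither replicate meets both conditions.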

The nature of assay [1]: Her2 expression decrease, cell viability multiplex – SKBR3 breast tumor cells, AlphaScreen, ATP viability, primary screen (AID 461;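 active means Her2 level under about 52% in both replicate screens, with viability over 70% of control, limit read from the data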;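 on Her2 level: lower value means less Her2 protein in the cells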;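 on viability: percent of carrier control wells set as 100% viability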). The conditions noted are these: SKBR3 Her2 protein level, 18-24 h, measured here: SKBR3 viability, ATP luminescence, at 10 µM.
For assay [2], the target named is Receptor tyrosine-protein kinase erbB-2 (Homo sapiens) (UniProt P04626). Described as above. As to conditions: 18-24 h, at 10 µM, stronger effect = lower value.
A short description of assay [3]: reduced viability of SK-BR-3 breast cancer cells – cell-based, 24 h, human, pilot screen (AID 572;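 active means viability at or below 10% of carrier control in both of two separate runs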;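 further: compound exposure lasted between 18 and 24 h rather than exactly 24 h; 100% = carrier-treated control wells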). As to conditions: SK-BR-3 viability, CellTiter-Glo luminescence, at 10 µM, stronger effect = lower value. (In general: In ATP-based viability assays light output follows the ATP content of the culture.)
The nature of assay [4]: HUVEC growth inhibition – cell-based, human, primary screen (AID 575;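 active means viability at or below 30% in both replicate assays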;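 further: 100% = median of untreated cell wells with 0.1% DMSO on each plate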). The conditions noted are these: HUVEC proliferation, CellTiter-Glo luminescence, 72 h; at 10 µM; stronger effect = lower value.
Assay [5] can be described thus: H69AR cell proliferation blockers – human, duplicate replicates, primary screen (AID 580;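 active means viability at or under a set limit in both replicates, limit being median viability minus 3 SD, cut at about 48% in these data, passing the limit was not always enough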;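 further: 100% = mean luminescence of untreated wells and 0% = no signal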). The conditions noted are these: H69AR lung tumor cells viability, ATP luminescence, 72 h; at 10 µM; stronger effect = lower value.
Assay [6] in a line: MRP1 drug-resistance reversers in H69AR cells – cell-based, doxorubicin co-treatment, pilot screen (AID 601). As to conditions: CellTiter-Glo, 72 h, at 10 µM; for differential viability (reversal): stronger effect = higher value.
A short description of assay [7]: yeast transport mutant growth inhibition pilot in 384-well plates, post-Golgi transport modulator project (AID 636; in the data active means inhibition above about 31%). The conditions noted are these: absorbance 615 nm, about 18 h, stronger effect = higher value.
Assay [8] can be described thus: growth suppression of yeast trafficking mutant, preliminary HTS, modulators of trafficking downstream of Golgi apparatus project, 1536-format plate, OD 615 nm (AID 637; in the data active means inhibition above about 30%). As to conditions: yeast transport mutant growth, absorbance 615 nm, 18 h; stronger effect = higher value.
Assay [9] is described as follows: S. cerevisiae growth inhibition in permissive medium (OD615), pilot counter-assay for S. cerevisiae lifespan shortening project, permissive growth control (AID 705;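 active means growth inhibition above 25% in both replicates, a cutoff set 3 SD above the mean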). As to conditions: OD615, 24 h, at 10 µM, stronger effect = higher value.
Assay [10] can be described thus: S. cerevisiae growth inhibition in restrictive medium, OD615, pilot screen, restrictive growth control, yeast lifespan reduction project (AID 706;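 active means growth inhibition above a set limit, 3 SD over mean compound inhibition, in both replicates, cut at about 43% in these data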;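 further: modified DeaD lifespan yeast strain shifted to restrictive glucose medium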). The conditions noted are these: OD615, 48 h, at 10 µM, stronger effect = higher value.
Assay [11] in a line: doxorubicin toxicity protection in MRP-1 cells – H69AR cells, CellTiter-Glo, duplicate, MRP-1 activator project, pilot screen (AID 807;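 active means viability increase at or above a cutoff of the median across tested compounds plus 3 SD, cut at about 8.5% in these data, passing the limit was not always enough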;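 further: compound pretreatment 18-22 h then 72 h combined with doxorubicin; 0% = doxorubicin alone and 100% = vehicle without doxorubicin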). As to conditions: H69AR viability with doxorubicin, CellTiter-Glo luminescence; at 10 µM; stronger effect = higher value.
Assay [12] is described as follows: viability of HCT116 without oncogenic beta-catenin – human colon tumor cells, pilot screen (AID 823;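 active means cell viability at or below a set limit in both duplicate runs, the limit being the all-compound median minus 4 SD, cut at about 23% in these data, passing the limit was not always enough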;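 further: 0% = wells killed by 20 µM Hyamine and 100% = untreated DMSO cell wells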). As to conditions: HCT116 beta-catenin knockout viability, CellTiter-Glo, 60 h; at 10 µM; stronger effect = lower value.
A short description of assay [13]: viability of PTEN-null HCT116 cells – cell-based, HCT116 clonal line, CellTiter-Glo, pilot screen (AID 824;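 active means viability at or below 27.92% in each of two runs, the all-compound median minus 4 SD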;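 further: 0% = 20 µM Hyamine control and 100% = vehicle cell control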). The conditions noted are these: HCT116 PTEN-deleted viability, 60 h, at 10 µM, stronger effect = lower value.
The nature of assay [14]: RAM pathway blockade in budding yeast – dse1pr::URA3 reporter, 5-FOA selection, pilot screen (AID 869;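 active means inhibition over a set limit, the all-compound mean plus 3 SD, in both replicate runs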;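 further: 0% = DMSO wells with no growth and 100% = 10 µM 1-NA-PP1 with full growth; RAM network block rescues cells from 5-FOA so hits raise OD615 growth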). The conditions noted are these: S. cerevisiae dse1pr::URA3 5-FOA growth, OD615, 2 d; at 10 µM; stronger effect = higher value; strain carries analog-sensitive mutant Cbk1 kinase.
A short description of assay [15]: RAM signaling pathway blockade in yeast – S. cerevisiae, Pdr1DBD-CYC8 efflux-inhibited sensitized strain, primary screen (AID 1298;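 active means RAM network inhibition above 8.4% in each of two replicates, 3 SD over the compound average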;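 further: 0% = DMSO untreated cells without growth and 100% = 10 µM 1-NA-PP1 full growth; higher means more yeast growth rescued from 5-FOA killing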). The conditions noted are these: S. cerevisiae cbk1-as DSE1-URA3 strain, 5-FOA growth OD615, 2 d; at 50 µM; stronger effect = higher value.
Setting [16] is: H69AR cells + 2 uM doxorubicin, measured here: viability with 2 uM doxorubicin, stronger effect = lower value.
Setting [17] is: H69AR cells, compound alone cytotoxicity.

Chain of Receptor tyrosine-protein kinase erbB-2 (Homo sapiens) (P04626 whole entry, looked up): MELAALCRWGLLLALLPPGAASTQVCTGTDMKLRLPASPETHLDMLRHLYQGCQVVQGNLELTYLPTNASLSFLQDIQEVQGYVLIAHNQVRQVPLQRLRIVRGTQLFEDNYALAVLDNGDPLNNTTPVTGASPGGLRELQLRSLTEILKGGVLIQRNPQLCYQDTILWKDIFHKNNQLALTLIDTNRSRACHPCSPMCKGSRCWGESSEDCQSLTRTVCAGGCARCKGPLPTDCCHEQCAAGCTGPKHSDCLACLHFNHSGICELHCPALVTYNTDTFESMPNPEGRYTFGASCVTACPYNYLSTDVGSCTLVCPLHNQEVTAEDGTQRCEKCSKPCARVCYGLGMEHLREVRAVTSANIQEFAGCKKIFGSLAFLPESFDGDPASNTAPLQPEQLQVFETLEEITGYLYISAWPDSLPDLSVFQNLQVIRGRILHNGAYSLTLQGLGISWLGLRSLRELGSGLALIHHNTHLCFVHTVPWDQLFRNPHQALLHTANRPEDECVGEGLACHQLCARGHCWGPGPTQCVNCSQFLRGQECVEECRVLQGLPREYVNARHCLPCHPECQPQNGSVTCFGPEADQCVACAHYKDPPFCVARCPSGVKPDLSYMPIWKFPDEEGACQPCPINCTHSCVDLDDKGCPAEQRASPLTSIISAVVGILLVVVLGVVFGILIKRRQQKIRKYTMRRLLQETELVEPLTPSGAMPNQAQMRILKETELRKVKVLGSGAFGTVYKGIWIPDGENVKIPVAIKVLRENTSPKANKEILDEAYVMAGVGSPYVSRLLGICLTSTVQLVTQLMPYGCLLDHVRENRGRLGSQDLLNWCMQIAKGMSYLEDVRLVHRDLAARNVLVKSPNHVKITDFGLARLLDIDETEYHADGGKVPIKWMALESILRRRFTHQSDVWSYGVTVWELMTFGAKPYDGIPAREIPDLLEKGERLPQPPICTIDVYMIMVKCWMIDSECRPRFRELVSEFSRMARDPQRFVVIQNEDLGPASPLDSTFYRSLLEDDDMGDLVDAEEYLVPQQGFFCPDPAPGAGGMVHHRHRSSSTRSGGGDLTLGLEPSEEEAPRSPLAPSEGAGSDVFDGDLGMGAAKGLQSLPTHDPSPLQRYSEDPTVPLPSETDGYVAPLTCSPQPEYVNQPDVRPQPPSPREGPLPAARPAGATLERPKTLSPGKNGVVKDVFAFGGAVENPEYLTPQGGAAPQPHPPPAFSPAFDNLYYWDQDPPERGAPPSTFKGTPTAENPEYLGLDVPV

Broadly, the viability is a read-out of living cells in per cent, often relative to untreated cells. One may read the inhibition as the change of the read-out against control, counted positive when it falls. For `CCN1C(=O)c2ccccc2S(=O)(=O)c2ccc(C(=O)NCc3cccnc3)cc21`, the viability in assay [1] was 95.5%; in [3], 95.5% (inactive); in [4] it was 85.6% (inactive); in [5], 91.5% (inactive); in assay [6] (setting [16]), 91.6%; in [6] (setting [17]) it was 91.5%. The viability was 93.4% (inactive) in [12] and 90.4% (inactive) in assay [13]. In addition, the Her2 level in [2] was 114% (inactive). Moreover, in assay [6] (H69AR cells + 2 uM doxorubicin), the differential viability (reversal) is -0.065% (inactive). The inhibition in assay [7] was 0.93% (inactive); in [8] it was 8.5% (inactive); in assay [14] it was 0.65% (inactive). Also, the growth inhibition in assay [9] was -2.51% (inactive); in assay [10], -4.21% (inactive). The viability increase in assay [11] is -2.25% (inactive). Also, the RAM network inhibition in assay [15] was 1.98% (inactive).
On to `CCCc1cc(C(=O)Nc2ccc(C(C)=O)cc2)no1`, for which the viability in assay [1] is 80.5%; in [3], 80.5% (inactive); in assay [4] it was 77.7% (inactive); in assay [5] it was 99.5% (inactive); in [6] (setting [16]), 93.9%; in assay [6] (setting [17]), 99.5%. In addition, the viability is 98.5% (inactive) in [12] and 104% (inactive) in [13]. Besides, in assay [2], the Her2 level is 91% (inactive). The differential viability (reversal) in assay [6] (H69AR cells + 2 uM doxorubicin) was 5.59% (inactive). Further, the figures for the inhibition in assay [7], in [8] and in assay [14] were 1.92% (inactive), -1% (inactive) and 2.74% (inactive), respectively. The values for the growth inhibition in assay [9] and in assay [10] were -0.51% (inactive) and -1.09% (inactive), respectively. Besides, the viability increase in [11] was -0.27% (inactive). In addition, the RAM network inhibition in [15] is 6.52% (inactive).
On to `Cn1c(=O)c(=O)n(C)c2cc(S(=O)(=O)CCC(=O)N3CCOCC3)ccc21`, for which the viability in assay [1] was 88.5%; in assay [3] it was 88.5% (inactive); in [4], 106% (inactive); in assay [5], 95% (inactive); in [6] (setting [16]) it was 102%; in assay [6] (setting [17]) it was 95%. In addition, the viability was 103% (inactive) in [12] and 102% (inactive) in assay [13]. Further, in assay [2], the Her2 level was 84% (inactive). In addition, the differential viability (reversal) in assay [6] (H69AR cells + 2 uM doxorubicin) is -6.71% (inactive). In addition, the inhibition in assay [7] was -0.4% (inactive); in [8] it was 12.5% (inactive); in [14] it was 0.99% (inactive). For the same molecule, the figures for the growth inhibition in assay [9] and in [10] were -2.16% (inactive) and -4.52% (inactive), respectively. In addition, the viability increase in [11] is -2.26% (inactive). The RAM network inhibition in assay [15] was 6.32% (inactive).
For `CCCOc1ccc(N2CC(C(=O)Nc3ccc4c(c3)OCO4)CC2=O)cc1` (stereo not given), the viability was 107% in assay [1]; 107% (inactive) in assay [3]; 79.3% (inactive) in assay [4]; 86.4% (inactive) in assay [5]; 95.4% in [6] (setting [16]); 86.4% in assay [6] (setting [17]). In addition, the viability in [12] was 107% (inactive); in assay [13], 102% (inactive). Besides, the Her2 level in [2] is 94% (inactive). The differential viability (reversal) in [6] (H69AR cells + 2 uM doxorubicin) was -9.04% (inactive). Besides, the inhibition in [7] is -4.13% (inactive); in assay [8], -1.67% (inactive); in assay [14], 2.89% (inactive). Besides, the growth inhibition is -11.2% (inactive) in assay [9] and 12.3% (inactive) in [10]. For the same molecule, in assay [11], the viability increase was -2.44% (inactive). The RAM network inhibition in assay [15] was 2.77% (inactive).
In the case of `CCOc1cccc(-c2nnc3n2N=C(c2cc(OC)ccc2OC)CS3)c1`, the viability is 104% in assay [1]; 104% (inactive) in assay [3]; 42.4% (inactive) in assay [4]; 13.5% (active) in [5]; 74.2% in assay [6] (setting [16]); 13.5% in [6] (setting [17]). The viability was 19.4% (active) in assay [12] and 21.2% (active) in [13]. Further, in assay [2], the Her2 level was 83.5% (inactive). In addition, the differential viability (reversal) in [6] (H69AR cells + 2 uM doxorubicin) is -60.8% (inactive). Besides, the inhibition in assay [7] was -5.87% (inactive); in assay [8], 1.75% (inactive); in assay [14], 1.96% (inactive). Further, the growth inhibition in [9] is 16.2% (inactive); in [10] it was 50.3% (active). The viability increase in assay [11] is -3.98% (inactive). The RAM network inhibition in assay [15] was 6.09% (inactive).
